# Screens deposited in PubChem by several laboratories.
# Hits are enriched below; roughly 1.3% of the tested compounds scored in any of these assays.
# CRFR2-BP ag: agonists of human CRF-binding protein/CRF-R2 receptor complex | 350,000 tested, 0.46% active | HEK293 CRF-R2/CRF-BP, calcium dye fluorescence (FLIPR); percent of saturating CRF peptide response | activation, % at 13.2 µM;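 active = activation of at least 50%, plus an integration ratio under a set limit after plate pattern correction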;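 note: plate controls were neutral control wells without compound for no effect and CRF at EC100 for full effect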
# Cardiac RTF inh: cardiac RTF calcium desensitization | P19429+P45379 | IANBD-labeled cardiac RTF, Ca2+ fluorescence | inhibition, % at 7.15 µM | 340,000 tested, 0.12% active;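 active = inhibition above the mean inhibition of all tested compounds plus 3 SD, cut at about 17% in these data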;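 note: assay run at fixed EC70 calcium of 1.6 mM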
# LANA DNA inh: KSHV C-LANA DNA binding inhibition; 340,000 tested, 0.078% active; inhibition, % at 9 µM; MBP-C-LANA/FAM-LBS DNA binding, fluorescence polarization; AID 504423;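 active = highest replicate inhibition at or above 60% at 9 µM, even if other replicates fall short; inactive = all replicates below 60% inhibition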;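 note: 0% = neutral control wells and 100% = 4 µM acridine orange control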
# Keap1 Nrf2 FP: Keap1-Nrf2 (human) interaction inhibition; AID 504523; 340,000 tested, 0.15% active; Q14145; inhibition, % at 9.4 µM; Keap1 Kelch-Nrf2 peptide fluorescence polarization, 1536-well; in the data active = inhibition above about 12%;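 note: human Keap1 Kelch domain with fluorescein labeled Nrf2 9mer peptide probe; 0% = neutral control wells and 100% = peptide positive control; higher means more block of Keap1 binding to Nrf2 peptide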
# Target sequence (Q14145 whole entry, looked up, the tested form may be a part): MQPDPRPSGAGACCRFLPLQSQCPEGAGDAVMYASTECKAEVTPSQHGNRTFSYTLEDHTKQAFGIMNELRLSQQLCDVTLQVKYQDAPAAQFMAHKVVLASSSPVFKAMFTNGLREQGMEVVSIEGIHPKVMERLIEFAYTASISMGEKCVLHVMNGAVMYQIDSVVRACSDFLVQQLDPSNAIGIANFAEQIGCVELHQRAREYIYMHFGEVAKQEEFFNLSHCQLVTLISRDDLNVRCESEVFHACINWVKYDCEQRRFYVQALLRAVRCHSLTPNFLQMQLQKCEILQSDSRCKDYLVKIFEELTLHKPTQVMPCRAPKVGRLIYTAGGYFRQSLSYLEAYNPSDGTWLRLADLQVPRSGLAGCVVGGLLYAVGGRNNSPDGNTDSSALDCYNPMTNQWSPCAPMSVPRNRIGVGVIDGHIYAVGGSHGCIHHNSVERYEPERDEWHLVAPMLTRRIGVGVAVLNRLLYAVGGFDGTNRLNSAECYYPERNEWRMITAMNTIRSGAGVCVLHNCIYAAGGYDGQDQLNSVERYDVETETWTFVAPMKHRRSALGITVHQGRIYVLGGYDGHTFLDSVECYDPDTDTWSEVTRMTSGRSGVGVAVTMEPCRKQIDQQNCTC
# CRFR2-BP antag: antagonists of CRF-binding protein/CRF-R2 receptor complex; HEK293 CRF-R2/CRF-BP, CRF-induced calcium fluorescence; inhibition, % at 11.8 µM; 350,000 tested, 0.59% active; AID 588475;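 active = inhibition of the ligand-induced calcium signal above about 50% at the single tested concentration, limit read from the data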
# cardiac RTF act: cardiac RTF calcium sensitization. P19429+P45379. IANBD-labeled TnC RTF fluorescence at EC20 calcium; 0% EC20 calcium, 100% full calcium. activation, % at 7.2 µM. 340,000 tested, 0.24% active. AID 493008;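 active = activation above the mean over all tested compounds plus 3 SD, cut at about 30% in these data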;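 note: rise in fluorescence read as greater calcium sensitivity of cardiac thin filaments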
# * = called active by the depositor; i = inactive; x = no result shown; + = active, no number.
SMILES,CRFR2-BP ag,Cardiac RTF inh,LANA DNA inh,Keap1 Nrf2 FP,CRFR2-BP antag,cardiac RTF act
CN(C)c1ccc(/C=C2/NC(=O)NC2=O)cc1,3,-10,-2,-10,-1,10
Cc1cccc(NC(=O)c2cccc([N+](=O)[O-])c2O)c1C,45,-5,0,-1,59*,0
N#Cc1c(SCC(=O)Nc2ccc(C(F)(F)F)cc2)sc2c(O)cc(=O)[nH]c12,0,-4,1,-4,5,1
O=C1CN(C(=O)CSc2nc3ccccc3n2CCc2ccccc2)c2ccccc2N1,1,-22,-1,-4,-18,5
CCn1c(=N)c(S(=O)(=O)c2ccccc2)cc2c(=O)n3ccccc3nc21,12,1,0,6,4,4
O=C(NCc1cccc(Cl)c1)c1cccc(S(=O)(=O)N2CCCC2)c1,87*,6,1,-8,-52,1
NNC(=S)NC1CCS(=O)(=O)C1 (centres undefined),5,x,x,x,108*,x
CCCCCN(C(=O)CCC(=O)OCC(=O)c1c(C)cc(C)cc1C)c1c(N)n(CCCC)c(=O)[nH]c1=O,-1,-2,1,-2,52*,-12
Cc1cc(/C=N/NC(=O)c2ccoc2C)cc(C)c1O,0,x,x,x,68*,x
Cc1nc2ccccc2nc(C)c1=NOCc1ccccc1Cl,-1,3,1,2,51*,-4
Nc1ccc2c(S(=O)(=O)O)cccc2c1S(=O)(=O)O,1,-4,2,-2,24,0
COc1cc(OC)cc(-c2c(-c3cccs3)c3cc(-c4ccc5c(c4)OCCO5)ccc3n2C)c1,-1,-27,2,-4,0,7
COc1ccccc1CN1C[C@@H]2C[C@@H](c3ccc(C)cc3)N3CCC[C@@]23C1=O,1,-17,2,-6,-17,5
Cc1nnc(SCC(=O)c2cc(C)n(C3CC3)c2C)s1,52*,-10,-1,-1,-26,5
CC(C)C(=O)NCCc1nc2ccccc2n1CCOc1ccccc1,-1,-3,3,-3,0,5
CC(CCC(C)C(C)(C)C)[C@@H]1CC[C@H]2C3C[C@H](OS(O)(=S)=S)[C@H]4C[C@H](OS(O)(=S)=S)[C@@H](OS(O)(=S)=S)C[C@]4(C)[C@H]3CC[C@]12C (some centres undefined) (tested in a mixture with another compound),55*,56*,123*,84*,30,-23
O=C(CSc1nc2c(oc3ccccc32)c(=O)n1CC1CCCO1)NCc1ccccc1 (centres undefined),0,-5,1,-1,0,-6
CC(=O)Nc1ccc(Sc2ncccc2C(=O)Nc2ccc(F)cc2)cn1,156*,-1,1,-3,-123,-5
COc1ccc(-n2c(O)c(/C=C3\C=Nc4ccccc43)c(=O)[nH]c2=O)cc1,76*,-2,0,-5,-56,-1
COc1ccc(-c2noc(Cc3cccs3)n2)cc1,1,3,0,0,-2,1
CC(C)OC(=O)c1c(NS(=O)(=O)c2ccccc2)sc2c1CCCC2,76*,-7,-4,5,5,1
O=C(NNC1=NS(=O)(=O)c2ccccc21)c1cccc([N+](=O)[O-])c1,-1,-8,2,1,-2,1
Cc1cc(C)cc(N2C(=O)CSC2c2cccs2)c1 (centres undefined),51*,-11,0,3,-68,6
CC(Oc1ccc(Br)cc1)C(=O)Nc1ccc(S(=O)(=O)N(C)C2CCN(C)CC2)cc1 (centres undefined),96*,4,0,-2,-24,-4
O=C(COC(=O)c1cccnc1Nc1ccccc1F)NCc1ccc2c(c1)OCO2,0,-8,-1,0,18,-2
SMILES,CRFR2-BP ag,Cardiac RTF inh,LANA DNA inh,Keap1 Nrf2 FP,CRFR2-BP antag,cardiac RTF act
CCC(=O)N1CCN(c2ccc(NC(=O)c3ccc(C#N)cc3F)cc2Cl)CC1,0,5,0,-5,0,3
CC[n+]1c(C)sc2c3ccsc3ccc21,1,-2,1,-6,-17,7
CCN1CCN(S(=O)(=O)c2ccc(Cl)c(C(=O)N(CCc3ccccc3)Cc3ccccc3)c2)CC1,19,0,1,-1,-5,-9
COc1ccccc1NC(=O)c1c(NC(=O)c2ccco2)sc2c1CCC2,6,-6,0,0,-20,-1
O=C(N/N=C/c1ccccc1Cl)C1CC1,0,-1,-1,-6,77*,-1
CNc1nc(N(C)C)nc(N(C)C)n1,72*,6,-3,-2,-134,0
C#CCOCCOCCOCCNc1nc(N2CCN(C(=O)[C@H](CCCCN)n3cc(CN)nn3)CC2)nc(N2CCN(C(=O)[C@H](CCC(=O)O)n3cc(CN)nn3)CC2)n1,0,-3,0,-2,-3,9
Cc1[nH]c2ccccc2c1SCC(=O)O,-1,-23,-1,-2,-2,4
COc1cc(OC)c2ccc(=O)oc2c1C(CCN1CCCC1)c1ccc2c(c1)OCO2 (centres undefined),1,13,1,2,-5,-7
CN(CCC#N)C(=O)COC(=O)C1c2ccccc2Oc2ccccc21,-1,-38,0,-5,0,1
O=c1c2cc(C(F)(F)F)ccc2sn1-c1ccccc1,61*,x,x,x,45,x
CC1(C)c2ccccc2N2CC(=O)N(CC(N)=O)C21C (centres undefined),23,-45,-7,-71,-29,40*
CC(=O)C1=C(O)C(=O)N(c2ccccn2)C1c1ccc(C)cc1 (centres undefined),2,-10,1,-8,1,5
O=C(CNS(=O)(=O)c1ccc(F)cc1)Nc1ccccc1,-1,-6,-2,2,20,1
C=C(C)c1cccc(C(C)(C)NC(=O)Nn2cnnc2)c1,0,-11,0,-2,-1,8
Cc1c(N=Nc2c(-c3ccc([N+](=O)[O-])cc3)[nH]n(C(N)=S)c2=O)cccc1[N+](=O)[O-],42,15,0,-1,66*,-10
CCSc1cc(N2CCCC2)nc(-c2ccc(C)cc2)n1,5,-4,-1,-2,-77,0
Cc1c(-c2ccc(Cl)cc2)[n+](=O)c2c(n1[O-])CCCC2,-1,2,0,-3,-8,-3
CC(C)(C)OC(=O)NCCCCCNC(=O)c1[nH]cnc1C(=O)Nc1cccc(Cl)c1,1,-8,1,0,5,-3
CN(C)C=Nc1nonc1-c1ccccc1,-4,-8,0,-3,-7,5
CCn1nc(C)cc1-c1nnc(Sc2ncc([N+](=O)[O-])s2)n1C,-1,-5,-2,10,97*,-4
O=S(=O)(NCc1ccccc1)c1ccccc1NCCc1ccccc1,1,2,-1,3,110*,-8
CN(C)c1ccc(/C=C/C(=O)c2c(O)c3ccccc3oc2=O)cc1,129*,-17,-1,-14,-81,24
